For test [1], the target named is T1, Serine/threonine-protein kinase TBK1 (Homo sapiens) (UniProt Q9UHD2).
T1 sequence (whole entry): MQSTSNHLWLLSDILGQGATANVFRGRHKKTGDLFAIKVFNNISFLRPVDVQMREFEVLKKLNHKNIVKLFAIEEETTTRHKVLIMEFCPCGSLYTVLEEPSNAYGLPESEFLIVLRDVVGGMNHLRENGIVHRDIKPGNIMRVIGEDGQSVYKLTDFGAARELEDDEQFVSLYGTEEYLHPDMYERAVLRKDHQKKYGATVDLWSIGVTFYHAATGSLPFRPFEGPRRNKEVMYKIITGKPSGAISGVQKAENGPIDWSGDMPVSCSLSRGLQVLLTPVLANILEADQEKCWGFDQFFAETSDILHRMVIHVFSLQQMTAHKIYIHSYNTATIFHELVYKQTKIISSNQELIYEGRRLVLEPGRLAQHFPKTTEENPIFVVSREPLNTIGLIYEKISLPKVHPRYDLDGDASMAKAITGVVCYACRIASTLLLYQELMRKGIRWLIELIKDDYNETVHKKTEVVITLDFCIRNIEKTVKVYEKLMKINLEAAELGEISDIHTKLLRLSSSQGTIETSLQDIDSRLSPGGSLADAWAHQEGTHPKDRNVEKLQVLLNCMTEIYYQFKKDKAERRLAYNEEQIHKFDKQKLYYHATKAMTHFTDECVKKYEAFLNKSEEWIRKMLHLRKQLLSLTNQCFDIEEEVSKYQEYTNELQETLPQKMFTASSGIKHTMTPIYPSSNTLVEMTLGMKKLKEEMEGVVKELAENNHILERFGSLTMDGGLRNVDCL
Particulars: at 10 µM.

Test [2] deals with T2, TGF-beta receptor type-1 (Homo sapiens) (UniProt P36897).
T2 sequence (whole entry): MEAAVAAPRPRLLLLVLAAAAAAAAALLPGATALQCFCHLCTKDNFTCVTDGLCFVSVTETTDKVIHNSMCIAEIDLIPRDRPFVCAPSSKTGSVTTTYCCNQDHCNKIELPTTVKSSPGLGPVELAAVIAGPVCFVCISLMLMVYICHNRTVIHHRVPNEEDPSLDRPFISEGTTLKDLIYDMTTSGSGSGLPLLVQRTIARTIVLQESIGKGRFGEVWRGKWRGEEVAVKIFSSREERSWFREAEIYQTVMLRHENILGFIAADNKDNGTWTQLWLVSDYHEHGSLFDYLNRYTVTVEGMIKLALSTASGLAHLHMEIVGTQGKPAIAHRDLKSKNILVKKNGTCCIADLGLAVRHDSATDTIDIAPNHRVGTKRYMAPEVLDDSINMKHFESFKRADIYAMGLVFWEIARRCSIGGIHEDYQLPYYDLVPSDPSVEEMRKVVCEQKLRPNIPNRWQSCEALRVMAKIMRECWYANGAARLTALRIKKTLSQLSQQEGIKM
Particulars: at 1 µM.

In test [3] the target is T2, TGF-beta receptor type-1 (Homo sapiens). Conditions: at 10 µM.
The target in test [4] is Insulin-like growth factor 1 receptor (Homo sapiens) (UniProt P08069). Conditions: at 1 µM.
Sequence of Insulin-like growth factor 1 receptor (Homo sapiens) (P08069 31-736 limits assumed): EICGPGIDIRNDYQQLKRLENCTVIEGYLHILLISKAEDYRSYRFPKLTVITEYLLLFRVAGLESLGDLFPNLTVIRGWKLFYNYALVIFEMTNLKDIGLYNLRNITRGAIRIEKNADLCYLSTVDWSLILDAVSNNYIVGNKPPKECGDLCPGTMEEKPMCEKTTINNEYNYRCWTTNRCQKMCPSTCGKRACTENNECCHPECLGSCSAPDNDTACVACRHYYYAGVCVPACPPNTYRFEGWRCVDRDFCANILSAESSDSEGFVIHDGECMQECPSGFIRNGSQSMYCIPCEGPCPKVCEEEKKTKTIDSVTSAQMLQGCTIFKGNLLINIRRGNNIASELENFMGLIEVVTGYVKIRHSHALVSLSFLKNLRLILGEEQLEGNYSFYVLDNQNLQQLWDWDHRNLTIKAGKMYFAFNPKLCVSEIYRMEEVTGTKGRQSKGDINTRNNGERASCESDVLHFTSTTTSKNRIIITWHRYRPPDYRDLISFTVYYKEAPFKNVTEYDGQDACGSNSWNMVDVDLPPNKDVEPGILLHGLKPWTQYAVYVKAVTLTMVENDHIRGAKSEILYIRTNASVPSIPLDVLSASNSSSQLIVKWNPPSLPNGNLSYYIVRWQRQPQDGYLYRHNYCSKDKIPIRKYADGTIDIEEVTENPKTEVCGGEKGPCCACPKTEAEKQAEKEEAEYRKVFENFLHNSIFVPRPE
Sequence of Insulin-like growth factor 1 receptor (Homo sapiens) (P08069 741-1367 limits assumed): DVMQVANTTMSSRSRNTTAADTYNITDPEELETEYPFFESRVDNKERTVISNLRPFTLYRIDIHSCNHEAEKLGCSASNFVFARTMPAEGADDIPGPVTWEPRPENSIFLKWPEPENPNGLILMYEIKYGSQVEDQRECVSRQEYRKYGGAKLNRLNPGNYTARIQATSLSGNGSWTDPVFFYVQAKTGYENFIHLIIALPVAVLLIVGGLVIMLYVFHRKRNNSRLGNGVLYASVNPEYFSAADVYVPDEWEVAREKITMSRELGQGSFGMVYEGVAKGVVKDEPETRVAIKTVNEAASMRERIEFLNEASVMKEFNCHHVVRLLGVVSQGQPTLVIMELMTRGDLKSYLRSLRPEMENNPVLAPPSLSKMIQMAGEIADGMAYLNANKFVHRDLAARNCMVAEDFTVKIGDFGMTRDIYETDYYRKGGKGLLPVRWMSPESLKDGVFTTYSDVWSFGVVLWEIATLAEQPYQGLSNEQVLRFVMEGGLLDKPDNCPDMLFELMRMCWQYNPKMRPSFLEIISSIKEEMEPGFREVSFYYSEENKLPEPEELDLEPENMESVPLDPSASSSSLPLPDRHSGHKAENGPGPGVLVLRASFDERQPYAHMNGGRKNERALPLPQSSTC
Test [5] shares this target. Particulars: at 10 µM.
The target in test [6] is T3, Inhibitor of nuclear factor kappa-B kinase subunit alpha (Homo sapiens) (UniProt O15111).
T3 sequence (whole entry): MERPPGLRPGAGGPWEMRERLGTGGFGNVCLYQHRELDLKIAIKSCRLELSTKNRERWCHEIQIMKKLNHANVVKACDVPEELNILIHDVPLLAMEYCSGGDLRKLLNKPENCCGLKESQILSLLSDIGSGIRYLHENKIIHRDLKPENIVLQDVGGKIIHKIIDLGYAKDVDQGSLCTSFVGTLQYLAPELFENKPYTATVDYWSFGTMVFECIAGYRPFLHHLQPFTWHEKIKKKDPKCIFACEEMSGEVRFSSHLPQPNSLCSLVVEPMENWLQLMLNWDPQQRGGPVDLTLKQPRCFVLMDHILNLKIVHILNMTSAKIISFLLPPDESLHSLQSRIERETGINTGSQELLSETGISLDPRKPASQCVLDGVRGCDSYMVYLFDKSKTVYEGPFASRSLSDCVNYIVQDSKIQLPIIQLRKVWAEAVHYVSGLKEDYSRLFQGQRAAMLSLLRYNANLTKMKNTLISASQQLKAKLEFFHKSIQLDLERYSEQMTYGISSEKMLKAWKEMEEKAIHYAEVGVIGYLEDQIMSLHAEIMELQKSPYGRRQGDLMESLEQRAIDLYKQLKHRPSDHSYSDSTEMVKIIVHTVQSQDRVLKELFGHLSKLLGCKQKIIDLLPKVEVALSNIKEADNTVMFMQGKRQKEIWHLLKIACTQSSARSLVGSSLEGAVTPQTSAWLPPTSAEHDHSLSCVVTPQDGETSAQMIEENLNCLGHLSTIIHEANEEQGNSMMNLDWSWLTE
Particulars: at 1 µM.

Test [7] has as its target T3, Inhibitor of nuclear factor kappa-B kinase subunit alpha (Homo sapiens). Particulars: at 10 µM.
Test [8] has as its target T4, Inhibitor of nuclear factor kappa-B kinase subunit beta (Homo sapiens) (UniProt O14920).
T4 sequence (whole entry): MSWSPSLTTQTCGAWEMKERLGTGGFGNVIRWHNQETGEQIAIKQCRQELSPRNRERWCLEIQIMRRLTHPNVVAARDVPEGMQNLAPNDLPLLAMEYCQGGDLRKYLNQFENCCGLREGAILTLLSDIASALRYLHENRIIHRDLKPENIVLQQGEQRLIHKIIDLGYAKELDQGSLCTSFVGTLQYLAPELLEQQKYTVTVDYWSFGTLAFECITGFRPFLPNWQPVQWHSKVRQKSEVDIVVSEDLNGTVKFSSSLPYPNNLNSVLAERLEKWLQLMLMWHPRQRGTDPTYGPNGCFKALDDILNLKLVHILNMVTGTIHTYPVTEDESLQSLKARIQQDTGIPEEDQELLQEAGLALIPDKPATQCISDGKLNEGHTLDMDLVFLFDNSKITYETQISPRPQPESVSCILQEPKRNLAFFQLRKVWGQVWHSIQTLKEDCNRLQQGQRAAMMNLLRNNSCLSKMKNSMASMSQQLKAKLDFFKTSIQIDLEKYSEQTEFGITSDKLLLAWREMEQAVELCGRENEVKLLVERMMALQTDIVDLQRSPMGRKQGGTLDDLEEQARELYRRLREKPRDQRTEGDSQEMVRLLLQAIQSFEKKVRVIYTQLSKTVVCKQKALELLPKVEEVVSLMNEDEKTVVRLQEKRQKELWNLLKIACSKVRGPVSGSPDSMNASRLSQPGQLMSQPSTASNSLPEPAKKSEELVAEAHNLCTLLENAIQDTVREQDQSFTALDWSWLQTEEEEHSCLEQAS
Particulars: at 1 µM.

The target of test [9] is T4, Inhibitor of nuclear factor kappa-B kinase subunit beta (Homo sapiens). Conditions: at 10 µM.
Test [10] addresses Insulin receptor (Homo sapiens) (UniProt P06213). Particulars: at 1 µM.

Sequence of Insulin receptor (Homo sapiens) (P06213 28-758 limits assumed): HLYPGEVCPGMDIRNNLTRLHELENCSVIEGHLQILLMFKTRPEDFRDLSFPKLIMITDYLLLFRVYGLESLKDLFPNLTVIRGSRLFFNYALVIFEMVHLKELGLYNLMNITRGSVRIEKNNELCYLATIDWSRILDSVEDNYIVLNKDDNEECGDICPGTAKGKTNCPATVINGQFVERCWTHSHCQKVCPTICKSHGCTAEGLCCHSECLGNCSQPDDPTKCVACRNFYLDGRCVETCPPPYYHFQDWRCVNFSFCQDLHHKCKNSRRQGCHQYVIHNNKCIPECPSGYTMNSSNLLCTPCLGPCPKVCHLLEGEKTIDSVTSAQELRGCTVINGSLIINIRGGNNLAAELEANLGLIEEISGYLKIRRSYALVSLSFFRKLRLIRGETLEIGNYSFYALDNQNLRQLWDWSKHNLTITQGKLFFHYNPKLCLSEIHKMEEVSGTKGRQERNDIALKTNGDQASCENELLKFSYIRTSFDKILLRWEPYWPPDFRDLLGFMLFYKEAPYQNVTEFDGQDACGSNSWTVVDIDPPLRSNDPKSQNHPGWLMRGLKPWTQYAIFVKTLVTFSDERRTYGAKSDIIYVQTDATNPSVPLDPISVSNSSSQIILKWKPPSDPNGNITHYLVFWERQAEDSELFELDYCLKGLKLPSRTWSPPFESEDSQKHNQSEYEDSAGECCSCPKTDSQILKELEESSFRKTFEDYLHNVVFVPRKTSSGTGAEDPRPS
Sequence of Insulin receptor (Homo sapiens) (P06213 763-1382 limits assumed): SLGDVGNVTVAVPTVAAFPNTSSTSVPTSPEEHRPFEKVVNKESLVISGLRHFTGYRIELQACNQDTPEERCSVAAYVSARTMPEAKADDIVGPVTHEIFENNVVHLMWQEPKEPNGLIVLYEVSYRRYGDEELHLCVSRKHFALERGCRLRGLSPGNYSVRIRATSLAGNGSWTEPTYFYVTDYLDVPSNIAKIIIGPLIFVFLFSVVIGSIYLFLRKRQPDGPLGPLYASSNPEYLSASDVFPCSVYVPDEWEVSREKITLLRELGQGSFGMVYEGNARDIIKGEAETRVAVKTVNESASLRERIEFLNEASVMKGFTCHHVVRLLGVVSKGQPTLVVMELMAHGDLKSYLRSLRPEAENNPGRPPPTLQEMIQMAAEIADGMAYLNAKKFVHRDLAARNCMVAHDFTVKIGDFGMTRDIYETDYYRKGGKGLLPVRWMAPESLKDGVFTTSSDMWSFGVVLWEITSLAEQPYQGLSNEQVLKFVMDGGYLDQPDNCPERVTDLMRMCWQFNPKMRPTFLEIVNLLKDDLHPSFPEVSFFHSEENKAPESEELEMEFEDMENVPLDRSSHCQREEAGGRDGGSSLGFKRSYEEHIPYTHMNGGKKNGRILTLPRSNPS

By residual activity is commonly meant the signal under treatment as a percentage of the control signal. Take `CN(C)c1ccc(/C=C2\C(=O)Nc3ccccc32)cc1`: the residual activity amounted to 45% in test [1]; 93% in [2]; 98% in test [3]; 105% in test [4]; 103% in [5]; 102% in test [6]. Also, the residual activity in test [7] amounted to 120%; in test [8] it was 112%; in test [9], 93%; in test [10] it was 99%.

The values above are taken from ChEMBL document CHEMBL2218924, “A broad activity screen in support of a chemogenomic map for kinase signalling research and drug discovery” (Biochem J, 2013).
